Most compounds without a hit are left out; they make up all but 19% or so of the library.
HT1080 IDH1KD tx: HT-1080 IDH1 knockdown cell toxicity (counter line); HT-1080 IDH1 knockdown viability, ATP luminescence, 48 h; Potency, µM (top dose mostly 46.1 µM), without a hit: at the highest dose activity, negative = toxicity, usual class: cytotoxic; 2% of 360,000 active; AID 686971;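 also: potency is read from the fitted curve at half-maximal effect; 0% = DMSO wells and -100% = cell-free medium wells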
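% activity derives from luminescence (CellTiter-Glo), normalised to DMSO and no-cell wells. HT-1080-IDH1KD cells, 750/well, had 48 h compound exposure at 37 °C.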
IL-1B inflam inh: inhibitors of inflammasome signaling (IL-1 beta secretion). 4.7% of 360,000 active. THP-1 LPS/ATP IL-1B secretion, AlphaLISA, 16 h; hits give low values. activity change, % at 57.5 µM; in the data active = activity change below about -50%; inconclusive = mostly about -30% to -49%
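Secreted IL-1B measured by AlphaLISA bead assay after 16 h compound exposure of THP-1 cells; compounds (final up to 57.5 uM) added 1 h before LPS (250 ng/mL) and ATP (1.25 mM) stimulation; lower signal means less secretion.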
DT40 TDP1 CPT: DT40-hTDP1 cell growth loss with CPT; chicken DT40 Tdp1-/-;hTDP1 cells + 20 nM CPT, ATP luminescence, 48 h; 12% of 420,000 active; Potency, µM (top dose mostly 46.2 µM), for inactives: at the highest dose activity change, negative = growth inhibition, hits mostly inhibitors; also: potency is read from the fitted curve at half-maximal effect; nearly all actives have a fitted effect of over 55% in size
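Chicken DT40 Tdp1-/- cells stably complemented with human TDP1 were seeded at 400 cells/well in medium containing 20 nM camptothecin, exposed to pin-transferred compounds, and grown at 37 °C for at least 48 hr. Viability was read as ATP luminescence.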
ELG1 repair inh: ELG1-dependent DNA repair inhibition | HEK293T ELG1-luciferase reporter, luminescence, 16 h; DNA damage induced by 5-fluorouridine | Potency, µM (top dose mostly 46.1 µM), for the others: at the top dose activity change, negative = inhibition, actives largely listed as inhibitors | 2.3% of 330,000 active | AID 504467; also: potency is read from the fitted curve at half-maximal effect; nearly all actives have a fitted effect of over 55% in size
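Cells (2,000 per well) received 5-fluorouridine plus test compound or DMSO and were incubated 16 hr at 37 °C, 5% CO2. Luciferase activity was read by luminescence 30 min after ONE-Glo addition; signal suppression marked inhibition of damage-induced ELG1 function.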
TDP1 cell noCPT: qHTS for Inhibitors of human tyrosyl-DNA phosphodiesterase 1 (TDP1): qHTS in cells in absence of CPT; Potency, µM (series often up to 46.2 µM), without a hit: top-dose activity change, negative = growth inhibition, actives largely listed as inhibitors; AID 686978, 2013; 15% of 420,000 active; DT40 Tdp1-/- hTDP1 cells, no CPT, ATP luminescence, 48 h; also: potency is read from the fitted curve at half-maximal effect; nearly all actives have a fitted effect of over 55% in size
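Luminescent ATP content (CellTiter-Glo) served as the growth readout. Knockout chicken DT40 cells expressing human TDP1 were exposed to compounds without camptothecin for a minimum 48 hr at 37 °C.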
HT1080-NT tox: kills 2HG-producing HT-1080-NT fibrosarcoma cells. 1.6% of 360,000 active. HT-1080-NT fibrosarcoma viability, CellTiter-Glo ATP luminescence, 48 h. Potency, µM (series often up to 46.1 µM), for the others: top-dose activity, negative = less viability, most hits filed as cytotoxic;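 also: NT is the 2HG producing partner of a matched IDH1 knockdown line; potency is read from the fitted curve at half-maximal effect; 0% = DMSO-treated cells and -100% = media-only wells without cells; nearly all actives have a fitted effect of over 55% in size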
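Viability by CellTiter-Glo luminescence after 48 h compound exposure at 37C of HT-1080-NT cells (750/well, RPMI, 5% FBS). % activity scaled between DMSO wells and medium-only wells, then curve-fitted and categorized by curve class.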
The depositor's hits bear a star; ? = inconclusive; . = not tested or not shown; [ ] = another dose, or the depositor's remark. Unless noted, calls follow the shape of the dose curve; as a rule, active = well fitted curve in the direction sought with a large enough effect; inconclusive = small, poorly fitted or top-dose-only effect, or another doubt; inactive = no such curve, though single readings can be large; an effect the other way counts as inactive or inconclusive. Unless noted, % is scaled to controls: 0 for no effect and ±100 for the full control effect.

SMILES	HT1080 IDH1KD tx	IL-1B inflam inh	DT40 TDP1 CPT	ELG1 repair inh	TDP1 cell noCPT	HT1080-NT tox
Cc1ccc2c(=O)n3c(nc2c1)C(CC(C)C)NC(=O)c1ccc(Cl)cc1-3 (stereo not drawn)	.	.	.	-2%	.	.
CCCCCn1c(=O)[nH]c2cc(C(=O)NCc3ccc4c(c3)OCO4)ccc2c1=O	15%	6	-9%	18%	-16%	10%
CCC(C)[C@H](N)C(=O)NC[C@H]1CC[C@H](C(=O)N[C@@H](Cc2ccccc2)C(=O)O)CC1 (stereo partly drawn)	16%	-3	21%	11%	-2%	11%
Cc1cc2occ(CC(=O)N(C)CC(=O)Nc3ccc(F)cc3)c2cc1C	-21%	?	12µM*	1%	?	-6%
CC1CCN(c2nn3c(=O)c(C(=O)NC(C)C)cnc3s2)CC1	.	.	-19%	.	?	.
CC(=O)c1ccc(NC(=O)c2cc(C)nc3c2c(C)nn3-c2ccc(C)cc2)cc1	.	.	-23%	.	-23%	.
CC(C)Oc1cccc(-c2cc(C(=O)NN3CCOCC3)c3ccccc3n2)c1	1%	-3	15µM*	-12%	10µM*	-4%
Cc1nn(CC(O)COc2ccc3c(c2)CCC3)c(C)c1C (stereo not drawn)	3%	-15	?	9%	21µM*	1%
Cc1cccc(C(=O)N/N=C/c2ccccn2)c1	?	27	?	?	15µM*	-19%
C=CCNc1ncnc2c1ncn2[C@H]1CN(Cc2ccccc2)C[C@@H](COC(C)=O)O1	9%	-27	?	.	-23%	1%
CCCCCCNC(=O)Nc1ccccc1	-7%	-13	-16%	?	-1%	-2%[9.24 µM]
CCC(C)c1ccc(OCC(=O)Nc2ccc3c(c2)C(=O)NC3=O)cc1 (stereo not drawn)	0%	-6	2%	-1%	?	1%
COc1ccc(-c2cn(-c3ccc(C)cc3C)c(=O)[nH]2)cc1OC	-10%	-2	15µM*	?	?	-2%
Nc1c(C(=O)NCCN2CCOCC2)c2nc3ccccc3nc2n1CCc1ccccc1F	?	-63*	?	?	?	?
COc1ccccc1CNC(=O)C1CCC(CNS(=O)(=O)c2ccc(F)cc2)CC1 (stereo not drawn)	-6%	61	0%	-2%	-13%	-25%
CCN1C(=O)C(O)(CC(=O)c2cc(C)ccc2C)c2ccccc21 (stereo not drawn)	0%	13	-27%	-5%	-18%	0%
COc1ccccc1C(CNC(=O)c1ccc(-c2ccccc2Cl)o1)N1CCCC1 (stereo not drawn)	21µM*	-57*	23µM*	-18%	18µM*	?
Nn1c(Cc2cccc3ccccc23)nnc1SCn1nnc2ccccc2c1=O	-2%	2	-1%	-1%	-14%	2%
CCOCN(C(=O)Cn1cnc2cc(C)c(C)cc21)c1c(C)cccc1CC	.	.	21µM*	.	16µM*	.
O=C(Nc1ccc2c(c1)CCC2)c1ccccc1	-10%	-2	?	?	16µM*	-6%
Cc1coc2c1c(C)cc1oc(=O)c(CC(=O)NCCc3ccc(Cl)cc3)c(C)c12	.	.	-23%	.	?	.
O=C(Cc1ccc(Cl)cc1)NO	7%	.	?	.	?	-6%
COc1ccc(C(=O)Nc2ccc3[nH]ccc3c2)cc1	21µM*	-16	?	.	26µM*	18µM*
CCOC(=O)c1c(C)n(C(=O)c2ccco2)c(=O)n1C(=O)c1ccco1	4%	-68*	-23%	?	-19%	0%
O=C(Nc1cccc2c1CCCC2)c1ccc(Cl)c([N+](=O)[O-])c1	-6%	-73*	?	16%	16µM*	-13%
SMILES	HT1080 IDH1KD tx	IL-1B inflam inh	DT40 TDP1 CPT	ELG1 repair inh	TDP1 cell noCPT	HT1080-NT tox
CSc1nc(N(CCO)CCO)c2sc3nc(-c4ccco4)c4c(c3c2n1)CCC4	-24%	-18	16µM*	?	12µM*	?
CCCOc1ccc(C(=O)Nc2ccc(CN3CCOCC3)cc2)cc1	-5%	-21	?	-19%	?	-10%
COc1ccccc1-c1nccc(NCc2cccnc2)n1	.	.	-3%	.	-10%	.
O=c1ccc2ccc(OCCOc3cccc(Cl)c3)cc2o1	-8%	?	?	?	?	-8%
CC(OC(=O)c1ccccc1Nc1ccc(SC(F)F)cc1)C(N)=O (stereo not drawn)	-13%	-75*	?	7%	?	-1%
Cc1c(C(C)NC(=O)c2cc(COc3cccc4cnccc34)on2)cnn1C (stereo not drawn)	-13%	-7	23µM*	3.7µM*	13µM*	-12%
COc1ccc(C(=O)N/N=C/c2c(CO)cnc(C)c2O)cc1	-18%	33	5.8µM*	13µM*	23µM*	-14%
CNC(=O)c1[nH]cnc1C(=O)Nc1cccc(Cl)c1	-1%	25	?	?	-17%	11%
O=C(Cc1ccc(F)cc1)OCC(=O)c1cc2ccccc2o1	0%	25	-10%	4%	-15%	-1%
Cc1cccc(-c2cc(=O)c3cc(Br)ccc3o2)c1	.	.	26%	.	-8%	.
CC(NC(=O)C(=O)Nc1c2c(nn1-c1ccc(F)cc1)CSC2)c1ccccc1 (stereo not drawn)	.	.	-86%	.	8.2µM*	.
CC1CCCN(C(=O)COC(=O)c2ccc3[nH]c4c(c3c2)CCCC4)C1 (stereo not drawn)	-18%	-9	?	?	23µM*	-11%
O=C(c1ccc(Cl)c([N+](=O)[O-])c1)N(c1ccccn1)c1ccccn1	-7%	-18	-21%	8%	?	-4%
O=C(O)c1ccc(NC(=S)NC(NC(=O)c2ccco2)C(Cl)(Cl)Cl)cc1 (stereo not drawn)	1%	-11	0%	1%	8%	0%
COc1ccc2nc3n(c(=O)c2c1)-c1cc(Cl)ccc1C(=O)NC3Cc1ccccc1 (stereo not drawn)	.	.	.	-5%	.	.
Cn1c(-c2cccc([N+](=O)[O-])c2)cnc1NCc1ccc(C#N)cc1	-1%	-11	?	-12%	?	-4%
[O-]/[N+](=C\c1ccncc1)c1ccccc1	1%	-1	21µM*	5%	?	6%
COc1ccccc1CN1CCCC2(CCN(C(=O)c3cccn3C)CC2)C1	.	.	3%	.	-14%	.
CC1(C(=O)NS(=O)(=O)C2CC2)CCCN(C(=O)c2ccc3ccccc3c2)C1 (stereo not drawn)	3%	11	0.52µM*	.	0.26µM*	20%

From PubChem BioAssay
